Hits are enriched below; roughly 3.4% of the tested compounds scored in any of these assays.
FBW7 activator – FBW7 E3 ligase activators, primary screen, biochemical, AlphaScreen, human | F-box/WD repeat-containing protein 7 (Homo sapiens), Q969H0 | AlphaScreen FBW7–phospho-cyclin E peptide binding, activator screen | normalized activity (activation), % at 26.1 µM | 650,000 compounds, 0.13% hits; in the data active = normalized activity above about 1.9%;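 also: purified mutant Fbw7 with reduced substrate affinity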
GPR151 activ – activators of human GPR151, primary screen, cell-based, PathHunter beta-arrestin, luminescence; G-protein coupled receptor 151 (Homo sapiens), Q8TDV0; PathHunter beta-arrestin GPR151 cells; activation, % at 11.2 µM; 650,000 compounds, 1% hits; AID 1508602, 2020; in the data active = activation above about 4.9%
MITF primary – MITF inhibitors, primary screen, biochemical, AlphaScreen, human. AlphaScreen MITF homodimerization, bead proximity signal. inhibition, % at 2.6 µM. Microphthalmia-associated transcription factor (Homo sapiens), O75030. AID 1259374, 2018. 650,000 compounds, 0.91% hits; in the data active = inhibition above about 50%
TEAD-YAP inh – TEAD-YAP interaction inhibition, primary screen, TEAD-YAP interaction inhibitor project, luminescence, HEK-TIYL cells; 640,000 compounds, 1.4% hits; AID 1259422, 2018; inhibition, % at 9.12 µM; TEAD-Gal4/YAP UAS-luciferase luminescence; in the data active = inhibition above about 32%
GPR151 conf act – GPR151 activators, triplicate retest, confirmation, cell-based, PathHunter beta-arrestin, luminescence; 6,700 tested, under 10 active; activation, % at 11.2 µM; GPR151 PathHunter beta-arrestin cells, 90 min; % of EA-reagent control over plate median; shares compounds with GPR151 activ;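 active = mean percent activation across replicates above the confirmation screen cutoff of 4.91%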
GPR119 ag – GPR119 activators in beta-arrestin cells, counter-screen for GPR151 activator project, cell-based, PathHunter beta-arrestin, luminescence, triplicate. 6,700 compounds, 0.3% hits. activation, % at 11.2 µM. shares compounds with GPR151 activ. 90 min; 0 = compound-well median, 100 = enzyme-acceptor control;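 active = mean percent activation in the counterscreen above 29.09%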;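 also: counterscreen on off-target GPR119 to flag nonselective hits from the GPR151 activator screen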
Target sequence (Q8TDV5 whole entry, looked up): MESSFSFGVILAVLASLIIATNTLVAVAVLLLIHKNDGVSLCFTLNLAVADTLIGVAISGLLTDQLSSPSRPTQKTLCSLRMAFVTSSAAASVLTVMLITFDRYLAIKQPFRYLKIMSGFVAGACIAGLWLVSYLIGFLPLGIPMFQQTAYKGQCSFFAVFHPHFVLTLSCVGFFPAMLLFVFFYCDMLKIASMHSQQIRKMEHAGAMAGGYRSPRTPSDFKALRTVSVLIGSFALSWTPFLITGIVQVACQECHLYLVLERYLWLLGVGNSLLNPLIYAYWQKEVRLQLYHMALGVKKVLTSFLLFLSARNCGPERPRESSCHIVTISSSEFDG
Hits are given with their value; 0 = inactive; - = no result given.

SMILES | FBW7 activator | GPR151 activ | MITF primary | TEAD-YAP inh | GPR151 conf act | GPR119 ag
c1ccc(Nc2cc(Nc3ccc(N4CCOCC4)cc3)ncn2)cc1 | 0 | 0 | 0 | 0 | - | -
COc1ccc(C)cc1NC(=O)c1cnc(N2CCN(c3ncccn3)CC2)c2ccccc12 | 0 | 0 | 0 | 0 | - | -
O=C1/C(=C\c2cccc([N+](=O)[O-])c2)SC(=S)N1N1C(=O)c2ccccc2C1=O | 0 | 5.0 | 0 | 0 | 0 | 0
Cc1ccc2c(c1)NC(=O)C(Cl)(C(F)(F)F)O2 (stereo not given) | 0 | 0 | 0 | 0 | - | -
Cc1cc(NC(=O)COC(=O)CC2CCCCC2)no1 | 0 | 5.0 | 0 | 0 | 0 | 0
Cc1cc(C)nc(SCC(=O)N/N=C\c2ccccc2[N+](=O)[O-])n1 | 0 | 0 | 0 | 0 | - | -
Nc1nc(N2CCC(N3CCOCC3)CC2)nc2c1ncn2Cc1ccc(C(F)(F)F)cc1 | 0 | 6.4 | 0 | 0 | 0 | 0
CCOC(=O)c1c(NC(=O)CSc2nnc(-c3ccco3)o2)sc(C)c1C | 0 | 5.1 | 0 | 0 | 0 | 0
Cc1ccc(/C(N)=N/OC(=O)COc2ccc(Br)cc2)cc1 | 0 | 8.5 | 0 | 0 | 0 | 0
CCOc1ccc(N2CSC3=C(C#N)C(c4cccs4)CC(=O)N3C2)cc1 (stereo not given) | 0 | 0 | 0 | 0 | - | -
COc1ccccc1C(=O)CSc1nnc(Nc2ccccc2)s1 | 0 | 0 | 0 | 0 | - | -
N#C/C(=C/c1cn(CC(=O)O)c2ccccc12)C(=O)Nc1ccc(Cl)cc1 | 0 | 8.5 | 0 | 0 | 0 | 0
COc1ccccc1C1c2c(oc3ccc(C)cc3c2=O)C(=O)N1CCN1CCOCC1 (stereo not given) | 0 | 13 | 0 | 0 | 0 | 0
O=C(NCCCc1ccccc1)C1CCN(C(=O)N2CCOc3ccccc32)CC1 | 0 | 6.1 | 0 | 0 | 0 | 0
COc1cc2oc(=O)cc(C)c2cc1OC | 0 | 0 | 0 | 0 | - | -
Cn1nccc1Nc1cccc(C(=O)NCCOc2ccccc2)n1 | 0 | 11 | 0 | 0 | 0 | 0
CCOc1ccc(-n2c(C)c(C(C)=O)c3cc(OC(C)=O)ccc32)cc1 | 0 | 5.3 | 0 | 0 | 0 | 0
COC(=O)c1c(N)n(-c2ccc(O)cc2)c2nc3ccccc3nc12 | 0 | 0 | 0 | 0 | - | -
COCCNc1ncnc2ccccc12 | 0 | 0 | 0 | 0 | - | -
Fc1ccccc1N1CCN(CC2CC3C=CC2C3)CC1 (stereo not given) | 0 | 0 | 0 | 0 | - | -
CCOC(=O)c1c(N)sc2c1CCN(C)C2 | 0 | 0 | 0 | 0 | - | -
O=C(NCCc1nnc2n1CCN(C(=O)c1c(F)ccc(F)c1F)CC2)C1CCCCC1 | 0 | 0 | 0 | 0 | - | -
CC(=O)N1CCC(n2nc(C3CC3)ccc2=O)CC1 | 0 | 0 | 0 | 0 | - | -
COc1ccc(CNc2c(-c3cccc(OC)c3OC)nc3cnccn23)cc1 | 0 | 0 | 0 | 0 | - | -
CC(C)CCn1c(=O)c2sccc2n2c(CCCC(=O)O)nnc12 | 0 | 5.2 | 0 | 0 | 0 | 0
CCOc1ccc(-n2c(SCC(=O)Nc3ccc(CC)cc3)nc3n[nH]c(C)c3c2=N)cc1 | 0 | 5.3 | 0 | 0 | 0 | 0
O=C(CC1Sc2ccccc2NC1=O)NCc1ccc2c(c1)OCO2 (stereo not given) | 0 | 7.3 | 0 | 0 | 0 | 0
O=C(CSc1nnc(NC(=O)Cc2ccc(F)cc2)s1)NCC1CCCO1 (stereo not given) | 0 | 5.0 | 0 | 0 | 0 | 0
CCOC(=O)CNC(=O)CSc1nnnn1-c1ccc(OC)cc1 | 0 | 0 | 0 | 0 | - | -

Compound activity (PubChem)
